In PubChem BioAssay (NCATS):
Results filed as inconclusive are left out. Activity calls are given as the source filed them. Unless noted, calls come from the whole dose curve; as a rule, active = well fitted curve in the direction sought with a large enough effect; inconclusive = small, poorly fitted or top-dose-only effect, or another doubt; inactive = no such curve, though single readings can be large; an effect the other way counts as inactive or inconclusive.

Columns and labels:
[1] = KB-3-1 P-gp reporter qHTS against the NCATS DSHEA and TCM libraries (AID 1919975); note: 0% is about no effect
How it was run: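 CellTiter-Glo luminescence viability readout; KB-3-1 parental cells, 500/well, attached ~4 h, then compound for ~72 h, 37C, 5% CO2. Bortezomib intraplate control.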

[2] = qHTS Counterscreen for compound interference against the NCATS DSHEA and TCM libraries (AID 1919978); details: firefly luciferase detection reagent interference, luminescence;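 note: compounds preincubated with 1 µM D-luciferin or buffer before detection reagent; % of control where 0% means no effect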
How it was run: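 Luminescence counterscreen for detection-kit interference: compounds at 19.5 nM–39.8 uM final, 15 min RT with 1 uM D-luciferin or buffer only; detection reagent added, 30 min RT, then read.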

[3] = Dual reporter qHTS for agonist of Pregnane X Receptor (hPXR) against the NCATS DSHEA and TCM libraries: Fluorescence readout (AID 1920058); note: 0% is about no effect
How it was run: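 Viability readout (CellTiter-Fluor, 405/540 nm, 1 h) from agonist-mode PXR dual reporter in hPXR-Luc HepG2 cells. Substances ~24 h, 37 °C, 5% CO2; rifampicin reference, tetraoctyl ammonium bromide cytotoxic control.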

[4] = biological target: Nuclear receptor subfamily 1 group I member 2 (Homo sapiens) (UniProt O75469); test: Dual reporter qHTS for agonist of Pregnane X Receptor (hPXR) against the NCATS DSHEA and TCM libraries: Luminescence readout (AID 1920059); note: potency is the fitted concentration of half-maximal effect
Nuclear receptor subfamily 1 group I member 2 (Homo sapiens), sequence (O75469 whole entry, looked up): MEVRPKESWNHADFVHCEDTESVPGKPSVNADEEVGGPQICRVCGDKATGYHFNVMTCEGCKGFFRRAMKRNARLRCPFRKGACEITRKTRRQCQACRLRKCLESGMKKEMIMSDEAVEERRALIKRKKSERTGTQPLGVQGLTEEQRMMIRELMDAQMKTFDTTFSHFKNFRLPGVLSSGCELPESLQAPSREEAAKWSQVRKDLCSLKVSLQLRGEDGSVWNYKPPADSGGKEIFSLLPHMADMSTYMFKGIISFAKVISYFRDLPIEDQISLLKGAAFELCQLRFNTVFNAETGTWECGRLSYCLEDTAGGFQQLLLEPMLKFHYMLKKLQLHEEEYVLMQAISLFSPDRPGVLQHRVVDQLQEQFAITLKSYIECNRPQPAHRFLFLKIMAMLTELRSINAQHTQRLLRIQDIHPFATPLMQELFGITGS
How it was run: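 Luminescent PXR reporter read (ONE-Glo) after a CellTiter-Fluor viability read, following 24 h, 37C treatment of HepG2 cells stably carrying hPXR-Luc.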

[5] = biological target: Nuclear receptor subfamily 1 group I member 2 (Homo sapiens) (UniProt O75469); test: Dual reporter qHTS for antagonist of Pregnane X Receptor (hPXR) against the NCATS DSHEA and TCM libraries: Luminescence Readout (AID 1920060);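 note: HepG2 cells carrying hPXR luciferase reporter stimulated with rifampicin at 2 µM; 0% is about no effect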
How it was run: (§1)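 Antagonist mode: rifampicin 2 uM final co-added with compounds to hPXR-LucHepG2 cells for 24 h at 37C. Viability by CellTiter-Fluor, Ex/Em 405/540 nm, 1 h; reporter by ONE-Glo luminescence.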

[6] = Dual reporter qHTS for antagonist of Pregnane X Receptor (hPXR) against the NCATS DSHEA and TCM libraries: Fluorescence Readout (AID 1920061); note: 0% is about no effect
How it was run: as §1

[7] = qHTS drug screen for cell cycle checkpoint inhibitors in PARPi-resistant BRCA-mutant ovarian cancer cell lines. (AID 1963452; calls by dose curve); details: PEO1/OlaR viability, CellTiter-Glo luminescence, 96 h, stronger effect = lower value
How it was run: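 PEO1, PEO4 and PEO1/OlaR ovarian cancer cells, 600 per well, exposed 96 h at 37C to a dilution series. Viability read by CellTiter-Glo luminescence, normalized to DMSO and empty wells; activity summarized as Z-AUC.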

[8] = qHTS profiling for inhibitors of Plasmodium falciparum proliferation (AID 504749); note: potency is the fitted concentration of half-maximal effect;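 for activity, negative = inhibition: 0% = DMSO vehicle and full inhibition = artemisinin control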; for all read-outs here: nearly all actives have a fitted effect of over 60% in size; details: P. falciparum in erythrocytes, SYBR Green DNA, 72 h; for activity, negative = inhibition: at 28.7 µM (top of the series)
How it was run: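 SYBR Green fluorescence of parasite DNA, read after lysis and overnight dark incubation, measured growth over 72 h in erythrocyte culture at 0.3% parasitemia and 2.5% hematocrit. Data normalised to DMSO and 0.29 uM artemisinin, with plate-drift correction.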

[9] = biological target: Cytochrome P450 2C19 (Homo sapiens) (UniProt P33261); test: qHTS for inhibitors of CYP2C19 against the NCATS DSHEA and TCM libraries (AID 1919974);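 note: luminescence from luciferin released by CYP2C19 oxidation of a pro-luciferin substrate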; note: potency is the fitted concentration of half-maximal effect
Cytochrome P450 2C19 (Homo sapiens), sequence (P33261 whole entry, looked up, canonical isoform): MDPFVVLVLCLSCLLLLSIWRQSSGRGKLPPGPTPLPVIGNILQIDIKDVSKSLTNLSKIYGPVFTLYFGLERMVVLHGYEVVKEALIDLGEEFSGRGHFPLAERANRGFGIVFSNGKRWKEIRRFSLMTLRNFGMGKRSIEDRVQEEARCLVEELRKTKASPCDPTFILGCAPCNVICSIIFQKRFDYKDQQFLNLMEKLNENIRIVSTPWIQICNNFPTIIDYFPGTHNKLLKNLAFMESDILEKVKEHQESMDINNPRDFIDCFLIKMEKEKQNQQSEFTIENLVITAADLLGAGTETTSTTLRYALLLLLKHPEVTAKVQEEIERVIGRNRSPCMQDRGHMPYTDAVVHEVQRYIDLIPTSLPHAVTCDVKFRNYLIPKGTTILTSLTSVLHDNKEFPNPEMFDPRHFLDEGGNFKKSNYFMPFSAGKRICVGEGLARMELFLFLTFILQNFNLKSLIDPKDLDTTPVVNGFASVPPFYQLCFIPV
How it was run: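 Each CYP isoform and its pro-luciferin substrate, at isoform-specific final concentrations, were preincubated 15 min at RT with substances. NADPH regeneration solution (1x) started a 30-45 min reaction, and P450-Glo luminescence was read.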

[10] = biological target: Cytochrome P450 1A2 (Homo sapiens) (UniProt P05177); test: qHTS for inhibitors of CYPIA2 against the NCATS DSHEA and TCM libraries (AID 1919976); note: % is set by controls: 0 for no effect and ±100 for the full control effect
Cytochrome P450 1A2 (Homo sapiens), sequence (P05177 whole entry, looked up): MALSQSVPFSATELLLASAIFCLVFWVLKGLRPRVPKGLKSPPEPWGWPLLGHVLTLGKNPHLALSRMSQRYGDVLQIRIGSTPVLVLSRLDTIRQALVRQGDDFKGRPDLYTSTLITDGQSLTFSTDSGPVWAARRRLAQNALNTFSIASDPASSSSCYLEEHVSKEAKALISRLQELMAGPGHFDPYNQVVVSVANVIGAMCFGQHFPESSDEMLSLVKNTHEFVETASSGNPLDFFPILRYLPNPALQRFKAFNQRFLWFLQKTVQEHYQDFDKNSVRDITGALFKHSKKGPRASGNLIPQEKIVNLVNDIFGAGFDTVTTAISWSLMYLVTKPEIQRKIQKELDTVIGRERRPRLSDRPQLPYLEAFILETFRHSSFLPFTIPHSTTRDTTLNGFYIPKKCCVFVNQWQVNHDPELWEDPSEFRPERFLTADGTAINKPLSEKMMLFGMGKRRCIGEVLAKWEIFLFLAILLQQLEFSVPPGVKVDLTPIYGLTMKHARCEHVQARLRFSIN
How it was run: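 Reaction started with 1x NADPH regeneration solution and run 30-45 min, room temperature, protected from light, after compounds sat 15 min with CYP1A2 and pro-luciferin substrate. P450-Glo detection gave luminescence; furafylline served as control.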

[11] = measured here: PEO1 parental Z-AUC

## CC[C@H](CC[C@@H](C)[C@H]1CC[C@H]2[C@@H]3CC=C4C[C@@H](O)CC[C@]4(C)[C@H]3CC[C@]12C)C(C)C
[1]
  outcome: inactive
[2]
  max response: -1.45% (inactive)
[3]
  outcome: inactive
[4]
  Potency: inactive
[5]
  outcome: inactive
[6]
  outcome: inactive
[7]
  Z-AUC: 0.987 (inactive)
[7]; [11]
  Z-AUC: 0.643
[7]; measured here: PEO4 Z-AUC
  Z-AUC: 0.776

## CC(C)CCCCCCc1ccc(O)cc1
[8]; parasite line B
  activity, negative = inhibition: -29% (inactive)

## NC[C@H]1O[C@H](O[C@H]2[C@H](O)[C@@H](O[C@H]3O[C@H](CO)[C@@H](O)[C@H](N)[C@H]3O)[C@H](N)C[C@@H]2N)[C@H](N)C[C@@H]1O
[7]
  Z-AUC: -0.784 (inactive)
[7]; [11]
  Z-AUC: -0.522
[7]; measured here: PEO4 Z-AUC
  Z-AUC: -0.139

## CCCCC[C@H](O)/C=C/[C@H]1[C@H](O)CC(=O)[C@@H]1CCCCCCC(=O)O
[7]
  Z-AUC: -0.83 (inactive)
[7]; [11]
  Z-AUC: -0.667
[7]; measured here: PEO4 Z-AUC
  Z-AUC: -0.531

## OC1OC[C@@H](O)[C@H](O)[C@@H]1O (stereo partly specified)
[8]; parasite line A
  activity, negative = inhibition: -2.48% (inactive)

## O=C(O)/C=C/c1ccccc1
[9]
  Potency: inactive
[1]
  outcome: inactive
[10]
  Potency: inactive
[2]
  max response: -1.31% (inactive)
[3]
  outcome: inactive
[4]
  Potency: inactive
[5]
  outcome: inactive
[6]
  outcome: inactive
[8]; parasite line A
  activity, negative = inhibition: -6.43% (inactive)
[8]; parasite line B
  activity, negative = inhibition: 4.85% (inactive)

## CC(C)=CCC/C(C)=C/CC/C(C)=C/CC/C(C)=C/CC1=C(C)C(=O)c2ccccc2C1=O
[10]
  Potency: inactive
[2]
  max response: -2.14% (inactive)
[3]
  outcome: inactive
[5]
  outcome: inactive
[6]
  outcome: inactive

## O=C1c2ccccc2C(=O)C1c1ccc(Cl)cc1
[8]; parasite line A
  activity, negative = inhibition: 10.7% (inactive)

## COc1cc(C)c(/C=C/C(C)=C/C=C/C(C)=C/C(=O)O)c(C)c1C
[7]
  Z-AUC: 0.967 (inactive)
[7]; [11]
  Z-AUC: 0.941
[7]; measured here: PEO4 Z-AUC
  Z-AUC: 1.13
[8]; parasite line A
  activity, negative = inhibition: -5.12% (inactive)
[8]; parasite line B
  activity, negative = inhibition: -0.604% (inactive)

## C=C1[C@H](CO)[C@@H](O)C[C@@H]1n1cnc2c(=O)[nH]c(N)nc21
[7]
  Z-AUC: 1.7 (inactive)
[7]; [11]
  Z-AUC: 1.15
[7]; measured here: PEO4 Z-AUC
  Z-AUC: 1.37

## COc1ccc([C@@H]2CC(=O)c3c(O)cc(O[C@@H]4O[C@H](CO[C@@H]5O[C@@H](C)[C@H](O)[C@@H](O)[C@H]5O)[C@@H](O)[C@H](O)[C@H]4O)cc3O2)cc1O
[7]
  Z-AUC: -0.188 (inactive)
[7]; [11]
  Z-AUC: 0.305
[7]; measured here: PEO4 Z-AUC
  Z-AUC: 0.67

## C=C1CC[C@H](O)C/C1=C\C=C1/CCC[C@]2(C)[C@@H]([C@H](C)CCCC(C)C)CC[C@@H]12
[9]
  Potency: 25.1 µM (active)
[1]
  outcome: inactive
[10]
  Potency: inactive
[2]
  max response: 0.0382% (inactive)
[3]
  outcome: inactive
[4]
  Potency: 31.6 µM (active)
[5]
  outcome: inactive
[6]
  outcome: inactive

## CC/C=C\C/C=C\C/C=C\C/C=C\C/C=C\C/C=C\CCC(=O)O
[1]
  outcome: inactive
[10]
  Potency: inactive
[2]
  max response: -0.949% (inactive)
[3]
  outcome: inactive
[4]
  Potency: inactive
[5]
  outcome: inactive
[6]
  outcome: inactive
[8]; parasite line A
  activity, negative = inhibition: -24.9% (inactive)
[8]; parasite line B
  activity, negative = inhibition: -13.6% (inactive)

## CCCCCCCCCCCC(=O)OCC(O)CO (stereo unspecified)
[1]
  outcome: inactive
[2]
  max response: 2.27% (inactive)
[3]
  outcome: inactive
[4]
  Potency: inactive
[5]
  outcome: inactive
[6]
  outcome: inactive
[8]; parasite line A
  activity, negative = inhibition: 0.724% (inactive)
[8]; parasite line B
  activity, negative = inhibition: -1.86% (inactive)

## CO[C@H]1C[C@@H]2CC[C@@H](C)[C@@](O)(O2)C(=O)C(=O)N2CCCC[C@H]2C(=O)O[C@H]([C@H](C)C[C@@H]2CC[C@@H](OC(=O)C(C)(CO)CO)[C@H](OC)C2)CC(=O)[C@H](C)/C=C(\C)[C@@H](O)[C@@H](OC)C(=O)[C@H](C)C[C@H](C)/C=C/C=C/C=C/1C
[7]
  Z-AUC: -1.22 (inactive)
[7]; [11]
  Z-AUC: -1.04
[7]; measured here: PEO4 Z-AUC
  Z-AUC: -0.64
[8]; parasite line A
  activity, negative = inhibition: 5.02% (inactive)
[8]; parasite line B
  activity, negative = inhibition: 6.39% (inactive)

## CN[C@@H]1[C@@H](O)[C@@H](O[C@@H]2[C@@H](O)[C@H](O[C@H]3O[C@H](CN)[C@@H](O)[C@H](O)[C@H]3O)[C@@H](N)C[C@H]2NC(=O)C(O)CN)OC[C@]1(C)O (stereo partly specified)
[7]
  Z-AUC: -1.59 (inactive)
[7]; [11]
  Z-AUC: -0.482
[7]; measured here: PEO4 Z-AUC
  Z-AUC: -1.12

## CC(C)=CCC/C(C)=C/C=C/C(C)=C/C=C/C(C)=C/C=C/C=C(C)/C=C/C=C(C)/C=C/C=C(\C)CCC=C(C)C
[9]
  Potency: inactive
[1]
  outcome: inactive
[10]
  Potency: inactive
[2]
  max response: 0.511% (inactive)
[3]
  outcome: inactive
[4]
  Potency: inactive
[5]
  outcome: inactive
[6]
  outcome: inactive
[8]; parasite line A
  activity, negative = inhibition: -19% (inactive)
[8]; parasite line B
  activity, negative = inhibition: -16% (inactive)

## C=CC[N+]1([C@H]2C[C@H]3[C@@H]4CC[C@H]5C[C@H](O)[C@@H](N6CCOCC6)C[C@]5(C)[C@H]4CC[C@]3(C)[C@H]2OC(C)=O)CCCC1
[7]
  Z-AUC: 1.19 (inactive)
[7]; [11]
  Z-AUC: 1.23
[7]; measured here: PEO4 Z-AUC
  Z-AUC: 0.984

## CC(=O)NCCCS(=O)(=O)O
[7]
  Z-AUC: 1.02 (inactive)
[7]; [11]
  Z-AUC: 1.45
[7]; measured here: PEO4 Z-AUC
  Z-AUC: 1.03
[8]; parasite line A
  activity, negative = inhibition: 2.58% (inactive)
[8]; parasite line B
  activity, negative = inhibition: 11.9% (inactive)

## C=C1CC[C@H](O)CC1=C/C=C1\CCC[C@]2(C)[C@@H]([C@H](C)/C=C/[C@H](C)C(C)C)CC[C@@H]12
[9]
  Potency: 12.6 µM (active)
[1]
  outcome: inactive
[10]
  Potency: inactive
[2]
  max response: -0.883% (inactive)
[3]
  outcome: inactive
[5]
  outcome: inactive
[6]
  outcome: inactive

## CCC[C@@H]1C[C@@H](C(=O)N[C@@H]([C@H]2O[C@H](SC)[C@H](O)[C@@H](O)[C@H]2O)[C@H](C)Cl)N(C)C1
[7]
  Z-AUC: 1.72 (inactive)
[7]; [11]
  Z-AUC: 1.69
[7]; measured here: PEO4 Z-AUC
  Z-AUC: 1.63

## CC(CN(C)C)CN1c2ccccc2Sc2ccc(C(F)(F)F)cc21 (stereo unspecified)
[8]; parasite line A
  Potency: 11.2 µM (active)

## COc1ccccc1N1CCN(CCCC(=O)c2ccc(F)cc2)CC1
[8]; parasite line A
  activity, negative = inhibition: -16.2% (inactive)
[8]; parasite line B
  activity, negative = inhibition: 9.5% (inactive)

## CCc1ncnc2cc(OC)c(OC)cc12
[8]; parasite line A
  activity, negative = inhibition: -5.32% (inactive)
[8]; parasite line B
  activity, negative = inhibition: 10.1% (inactive)

## O=C(Nc1ccc(O)cc1)c1ccccc1O
[8]; parasite line A
  activity, negative = inhibition: 12.3% (inactive)
